GALK inhibitor – qHTS Assay for Inhibitors of Human Galactokinase (GALK) | Potency, µM (series often up to 57.5 µM), for inactives: at the top dose activity change, negative = inhibition, hits mostly inhibitors | P51570 | AID 1868, 2009 | Purified GALK, Kinase-Glo residual ATP luminescence | 0.007% of 270,000 active; note: potency is the fitted concentration of half-maximal effect; % is set by controls: 0 for no effect and ±100 for the full control effect
Target sequence (P51570 whole entry, looked up): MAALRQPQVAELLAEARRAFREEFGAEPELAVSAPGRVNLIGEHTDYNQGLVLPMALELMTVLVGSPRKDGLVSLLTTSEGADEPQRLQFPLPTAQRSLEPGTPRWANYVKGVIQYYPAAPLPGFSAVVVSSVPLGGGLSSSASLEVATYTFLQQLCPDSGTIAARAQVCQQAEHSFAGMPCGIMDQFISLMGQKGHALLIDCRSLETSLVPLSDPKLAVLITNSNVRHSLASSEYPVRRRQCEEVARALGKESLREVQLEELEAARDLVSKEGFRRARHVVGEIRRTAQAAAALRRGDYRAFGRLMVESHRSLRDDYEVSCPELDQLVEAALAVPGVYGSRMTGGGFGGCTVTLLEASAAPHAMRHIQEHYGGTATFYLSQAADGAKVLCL
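Kinase-Glo Plus luminescence measured ATP left after a 1 h room-temperature reaction. The reaction used 5 nM GALK, 100 uM galactose and 35 uM ATP at pH 8.0 (20 mM HEPES, 5 mM MgCl2, 60 mM NaCl, 1 mM DTT, 0.01% BSA).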
HttQ103 aggreg – qHTS Multiplex Assay to Identify Dual Action Probes in a Cell Model of Huntington: Aggregate Formation (GFP) | PC12 HttQ103-GFP aggregates, Acumen cytometry, 40 h | Potency, µM (top dose mostly 46.1 µM), for the others: at the highest dose activity change, negative = inhibition, actives largely listed as inhibitors | 1.1% of 220,000 active; note: potency is the fitted concentration of half-maximal effect; % is set by controls: 0 for no effect and ±100 for the full control effect; nearly all actives have a fitted effect of over 60% in size
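Read-out: GFP aggregate count by laser scanning cytometer (488 nm excitation, 500-530 nm emission, 1–25 µm objects >6 SD above background). Cells: PC12, inducible HTTex1-Q103-GFP, 100 nM tebufenozide; compounds titrated.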
PI4K2A inh – qHTS for small molecular inhibitors of PI4K2A; purified PI4K2A, ADP-Glo luminescence, 1 h; hits give low values; activity change, negative = inhibition, % at 76.9 µM; 0.13% of 420,000 active; in the data active = activity change below about -50%; inconclusive = mostly about -30% to -49%;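 note: -100% = wells without enzyme as full effect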
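ADP-Glo luminescence measured ADP generated by PI4K2A enzyme (4 ug/mL before mixing) with 1.2 mM PI substrate (pre-mix) and 300 microM ATP (pre-mix). Tris pH7.5 buffer with MgCl2, Triton X-100; 1 h reaction at ambient temperature.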
HTT ATP protect – qHTS Multiplex Assay to Identify Dual Action Probes in a Cell Model of Huntington: Cytoprotection (ATP) | PC12 HTT-Q103 induced, cytoprotection, ATP luminescence, 40 h | Potency, µM (doses to about 56.4 µM), for the others: cytoprotection (ATP increase), hits mostly activators | 0.14% of 230,000 active; note: potency is the fitted concentration of half-maximal effect; % of control where 0% means no effect; nearly all actives have a fitted effect of over 45% in size
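ATP quantification (ATPlite) reports survival of PC12 cells in which tebufenozide, 100 nM final, switches on Htt exon 1 with 103 glutamines linked to GFP; compounds are titrated.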
An asterisk follows results filed as active; ! = a repeat was not active; [ ] = remark or other dose. Many of the other results were omitted from the sample, so hits are more common in it than they were. Unless noted, calls come from the whole dose curve; as a rule, active = well fitted curve in the direction sought with a large enough effect; inconclusive = small, poorly fitted or top-dose-only effect, or another doubt; inactive = no such curve, though single readings can be large; an effect the other way counts as inactive or inconclusive.

`N#CC(C#N)=C1C=CC=CN1/C(=C\c1ccco1)C(=O)c1ccc(Cl)cc1` gave GALK inhibitor -3%, HttQ103 aggreg 3.5µM*, PI4K2A inh 8 and HTT ATP protect inconclusive.
O=C(c1ccco1)N1CCc2ccccc21 was read as GALK inhibitor 1%, HttQ103 aggreg 0%, PI4K2A inh -4 and HTT ATP protect -22%.
Screening CCCCCCCn1ccc(=N)cc1 returned GALK inhibitor -3%, HttQ103 aggreg 1.1µM*, PI4K2A inh -1 and HTT ATP protect -54%.
`COc1ccc(N=Cc2cc(Cc3ccccc3Cl)cc([N+](=O)[O-])c2O)cc1OC` gave GALK inhibitor -4%, HttQ103 aggreg 22µM*, PI4K2A inh -1 and HTT ATP protect 35µM*.
`O=c1c2ccccc2nc2n1C(CSCc1ccc(Cl)cc1)CS2` (stereo unspecified) gave GALK inhibitor -1%, HttQ103 aggreg 11µM*, PI4K2A inh -3 and HTT ATP protect -2%[10 µM].
For CS(=O)(=O)c1ccccc1C(=O)Nc1ccccc1Cc1ccccc1 the results were GALK inhibitor -2% and PI4K2A inh 10.
For O=c1cc(-c2ccccc2Cl)oc2c([N+](=O)[O-])ccc(O)c12 the results were HTT ATP protect -32%.
COc1ccc(CN(C)C(=O)C2CCCN(c3nc4ccccc4o3)C2)cc1 (stereo unspecified) was read as PI4K2A inh 5.
COc1ccc(CNC(=O)CCS(=O)(=O)c2cccc3nonc23)cc1 was read as GALK inhibitor 0%, HttQ103 aggreg 6.3µM*, PI4K2A inh -5 and HTT ATP protect 3.5µM*.
`COc1cccc(C(c2c(C)[nH]n(-c3ccccc3)c2=O)c2c(C)[nH]n(-c3ccccc3)c2=O)c1OC` gave GALK inhibitor 2%, HttQ103 aggreg 7%, PI4K2A inh inconclusive and HTT ATP protect 0%[10 µM].
`O=C(NNc1ccccc1[N+](=O)[O-])Nc1ccc(Cl)c(Cl)c1` gave GALK inhibitor -1%, HttQ103 aggreg 11µM* and PI4K2A inh -2.
`COC(=O)[C@]12C[C@H](CC(=O)NCC34CC5CC(CC(C5)C3)C4)C(=O)N(Cc3ccco3)C1=C[C@H](C(C)(C)C)O[C@@H]2C` gave PI4K2A inh 1.
Screening O=C(O)CSc1nnc(CNc2ccc(F)cc2)n1-c1ccccc1 returned GALK inhibitor 6%, HttQ103 aggreg -10%[9.22 µM], PI4K2A inh -2 and HTT ATP protect 5%[10 µM].
Screening CCN(CC)CCOC(=O)C1(c2ccc([N+](=O)[O-])cc2)CCCC1 returned PI4K2A inh 0 and HTT ATP protect 0.32µM*!.
`O=C(CN(C(=O)c1ccccc1Cl)C1CCCCC1)Nc1ccc(Cl)c([N+](=O)[O-])c1` gave GALK inhibitor -4%, HttQ103 aggreg inconclusive, PI4K2A inh 6 and HTT ATP protect -109%.
`O=C(NCc1ccc(Cl)cc1)C1CCCN(c2ncccn2)C1` (stereo unspecified) gave PI4K2A inh 4.
For CN(c1ccccc1)S(=O)(=O)c1cccc(C(=O)Nc2nccs2)c1 the results were GALK inhibitor -1%, HttQ103 aggreg -20%, PI4K2A inh 0 and HTT ATP protect -127%.
For CN1/C(=C\C(=O)Nc2ccc(Br)cc2)C(C)(C)c2ccccc21 the results were HttQ103 aggreg -11%, PI4K2A inh -5 and HTT ATP protect -1%[10 µM].
Cc1ccc(-n2c(COc3ccccc3)nnc2SCC(=O)Nc2ccc3c(c2)OCO3)cc1 was read as PI4K2A inh 3.
Screening Cc1ccc(NC2=C/C(=N/S(=O)(=O)c3cccs3)c3ccccc3C2=O)cc1 returned GALK inhibitor 2%, HttQ103 aggreg 3.5µM* and PI4K2A inh -27.
CCOc1ccc(CCNC(=O)c2cc(-c3ccccc3)c(N3CCOCC3)s2)cc1OC was read as PI4K2A inh -3.
For Cc1ccccc1C(=O)NNC(=S)Nc1cccc(C(F)(F)F)c1 the results were GALK inhibitor 0%, HttQ103 aggreg 19% and PI4K2A inh -17.
For CS(=O)(=O)c1nc(-c2ccccc2)cc(C(F)(F)F)n1 the results were GALK inhibitor -5%, HttQ103 aggreg 4.5µM*, PI4K2A inh 12 and HTT ATP protect inconclusive.
Screening c1ccc(-c2nnc3ccc(N4CCCC4)nn23)cc1 returned GALK inhibitor -2%, HttQ103 aggreg -19%, PI4K2A inh -6 and HTT ATP protect -1%[10 µM].
COc1ccc(C(=O)NC(=S)N(Cc2ccccc2)Cc2ccccc2)cc1 was read as GALK inhibitor -2%, HttQ103 aggreg 10µM*, PI4K2A inh -4 and HTT ATP protect 12%.
Cc1ccc2c(c1)nnn2C1CCN(S(=O)(=O)c2ccc(C(=O)O)cc2)CC1 was read as GALK inhibitor 4%, HttQ103 aggreg -12%[9.22 µM], PI4K2A inh -1 and HTT ATP protect -19%[10 µM].
